Pf Dd2 inh: inhibitors of Plasmodium falciparum Dd2 growth; Potency, µM (titrated, usually from 28.9 µM), usual class: inhibitors; hit rate 4.3% among 120,000; P. falciparum Dd2 growth, SYBR Green, 72 h; active = well fitted inhibition curve with a large enough effect; note: nearly all actives have a fitted effect of over 65% in size
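Infected erythrocytes (Dd2, 0.3% parasitemia, 2.5% hematocrit final) are added to compound in RPMI-1640/Albumax II medium, grown 72 h at 37C in low oxygen, then lysed with saponin/Triton-X containing SYBR Green and read by fluorescence.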
Large screens that a line does not name were inactive. The full list was thinned out, with hits kept by preference.

CC1(c2noc(-c3ccccn3)n2)CCN(C(=O)CCc2nc3ccc(Cl)cc3[nH]2)CC1	Pf Dd2 inh 5.6µM
Cc1[nH]cnc1C(=O)N1CCC2(CC1)NC(=O)CC2C(=O)O (stereo not drawn)	none
COc1cccc(-c2ccc3c(n2)CN(CC(=O)N2CCCC2)C(=O)CO3)c1	none
CNC(C)c1cccc(C(F)(F)F)c1 (stereo not drawn)	none
CN1CCc2c(sc(NC(=O)CSc3ccccc3)c2-c2nc3ccccc3s2)C1	Pf Dd2 inh 11µM
COc1ccc(CN2CCc3nc(C(=O)NCCOc4ccccc4)oc3CC2)cn1	none
COc1ccc(-c2ccnc(N[C@H]3CO[C@H]4[C@@H]3OC[C@@H]4NC(=O)Nc3cccc(C#N)c3)n2)cc1	none
O=C(C1CC1)N1CC(Oc2ccccc2-c2nc(-c3cnccn3)no2)C1	Pf Dd2 inh 7.9µM
CCN(CC)CCNC(=O)c1ccc2c(c1)N(S(C)(=O)=O)CC2	none
COCC1CN(C2CCC2)CC12CCN(C(=O)c1cccc(C)c1)CC2 (stereo not drawn)	Pf Dd2 inh 8.9µM
COc1cc(C)c2c(c1C)C[C@H](C(C)C(=O)NCc1cccs1)CC2 (stereo partly drawn)	Pf Dd2 inh 11µM
CCn1c2ccccc2c2nnc(SCC(=O)Nc3ccccc3OC)nc21	none
Cc1cccnc1CN(C)c1cc(C2CC(O)C2)ncn1 (stereo not drawn)	none
Oc1cccc(Nc2cnc3ccc(-c4ccc(F)cc4)nn23)c1	none
CC(C)C[C@@H](NC(=O)[C@@]1(O)C[C@@H](O)[C@H](O)[C@@H](NC(=O)c2ccc(F)c(Cl)c2)C1)C(N)=O	none
Cc1nn(-c2ccc(C(C)(C)C)cc2)c(C)c1[C@@H]1C=C[C@@H](NC(=O)c2cccs2)C1	none
CC(=O)c1ccc(NC(=O)Cn2c(-c3ccc(Cl)cc3)nc(C)cc2=O)cc1	none
O=C(c1ccc2c(c1)N(Cc1cccc(F)c1)C(=O)c1ccccc1S2)N1CCCC1	none
Cc1noc2c(NC3CCC(O)CC3)cc(-c3ccc(Cl)cc3)nc12 (stereo not drawn)	none
CN(C)C(=O)N1CCC2(CC1)CN(C(=O)CCCN)Cc1ccccc1O2	none
Cc1ccc(S(=O)(=O)c2nnn3c2nc(N2CCCC2)c2sccc23)cc1C	none
Cc1sc2c(c1C)c(=O)n(CCc1ccccc1)c(=O)n2Cc1ccccc1Cl	none
O=C1CCC(C(=O)N2CCN(Cc3ccc(F)cc3)CC(O)C2)=NN1 (stereo not drawn)	none
CSc1cccc(NC(=O)O[C@@H]2CC[C@]3(C)C(CC[C@@H](O)[C@H]3CC(=O)NCc3ccccc3)[C@]2(C)CO)c1 (stereo partly drawn)	Pf Dd2 inh 11.2µM
Cc1ccccc1OCC(=O)Nc1ccc2nc(SCCOc3ccccc3)sc2c1	none
CCOC(=O)c1[nH]c(C)c(CCC(=O)N2CCN(c3ccc(Cl)cc3)CC2)c1C	Pf Dd2 inh 3.55µM
COc1ncccc1-c1cc2c(nc1-c1ccccc1)nc(C(=O)NCCN(C)C)n2C	none
Cc1cccc(C)c1NC(=O)c1nc(S(C)(=O)=O)ncc1N(Cc1ccc(F)cc1)Cc1ccco1	none
COCC(=O)Nc1ccc(-c2noc([C@@H]3CCCN3CC(C)C)n2)cn1	Pf Dd2 inh 11µM
COc1ccc(NC(=O)CCC2CCCN(C(=O)c3csc(C(C)=O)c3)C2)cc1Cl (stereo not drawn)	none
O[C@@H]1CO[C@H]2[C@@H]1OC[C@@H]2n1nnnc1Sc1ccccc1	none
CCN1CCN(c2ccc(C(=O)NCCCc3ccc(OC)cc3)cn2)CC1	none
C=CCN1CCN(C(=O)CCC[C@@H]2[C@H]3CCCN4CCC[C@@H](CN2C(=O)c2ccccc2)[C@@H]34)CC1	Pf Dd2 inh 10µM
Cc1ccc2nc(CO[C@H]3CN(Cc4ccc(Cl)cc4)C[C@H]3F)[nH]c2c1	none
CN1CCC2(C1)CN(CC1CCOCC1)c1ccc(C(=O)NCCCO)cc12 (stereo not drawn)	none
O=C(c1ccc2c(c1)OCO2)N1CCN2C(=O)N(Cc3ccc(F)cc3)C[C@H]2C1	none
O=C(NCc1ccc2c(c1)OCO2)C1CCCN1c1nc2ncccc2o1 (stereo not drawn)	none
CCn1cc(S(=O)(=O)N2CC(Oc3ccc(-c4nc(C)no4)cc3)C2)cn1	none
COC(=O)[C@H](NC(=O)C1=C[C@@H](NC(=O)Nc2ccc(C)cc2)[C@@H](O)[C@H](O)C1)C(C)C	none
O=[S+]([O-])(NCC1CN(Cc2ccncc2Cl)CC12CN(c1ccccc1)C2)c1ccccc1 (stereo not drawn)	none
COCCN1CCCCCC(O)c2cc(C(=O)NCCCN3CCCc4ccccc43)ccc21 (stereo not drawn)	none
Cc1cc(C)c(CNC(=O)c2nc(-c3ccnn3C)cc3c2ccn3C(C)C)c(=O)[nH]1	Pf Dd2 inh 7.08µM
Cc1ccc(-n2c(C3CCN(C(=O)c4ccccc4F)CC3)n[nH]c2=O)cc1	none
COCCCNc1nc(-c2c(C)noc2C)cc2cc(CN(C)C)oc12	none
Cc1nc(-c2c3n(c(=O)n(CC(=O)Nc4ccc(F)c(Cl)c4)c2=O)CCCCC3)no1	none
CCCN1CCC2(CCN(C(=O)c3ccccc3F)CC2)Oc2ccccc21	none
CN1C[C@@H](NC(=O)Nc2ccccc2)C[C@H]1c1nc(-c2ccc(Cl)cc2)no1	none
COc1ccc(OC)c(C2NC(=O)NC(C)=C2C(=O)Nc2cc(C)cc(C)c2)c1 (stereo not drawn)	none
CC1=C[C@@H](CNS(=O)(=O)c2ccccc2)[C@H](C(C)C)C[C@H]1Cc1nnc(-c2ccncc2)o1	none
COc1ccc(N2CC(C(=O)NCc3ccc(C(F)(F)F)cc3)NC2=O)cc1 (stereo not drawn)	none
FC(F)(F)SCCn1ccnc1-c1cc2n(n1)CCCNC2	none
CCc1ccc(S(=O)(=O)c2cn(CC(=O)Nc3cccc(C)c3)c3ccc(Cl)cc3c2=O)cc1	none
CN1CC(=O)N(c2ccccc2F)Cc2c(NCc3ccccn3)ncnc21	none
CCC1(N2CCN(C)CC2)CCN(C(=O)CCC2CCCC2)C1 (stereo not drawn)	none
O=C(NCc1cccc(C(F)(F)F)c1)c1cccc2c1CCN2C(=O)C1CC1	none
CCOC(=O)C1CCN(c2c(C(=O)c3ccc(OCC)cc3)cnc3ccc(OC)cc23)CC1	Pf Dd2 inh 10µM
COc1ccc(Cl)cc1NC(=O)CCC1CCCN(C(=O)CCCN2CCCC2=O)C1 (stereo not drawn)	none
CCOc1ccc(CN2CCc3nc(Nc4ccc(OC)cc4OC)ncc3C2)cc1	none
O=C(O)c1ccc(-c2cccnc2)cc1	none
CCc1c(C)c2ccc3c(c2oc1=O)CN(Cc1ccccc1)CO3	Pf Dd2 inh 1µM
CC(=O)C1=C(c2ccc(Cl)c(Cl)c2)N(C(C)=O)n2cnnc2S1	Pf Dd2 inh 1.12µM
C#CCN(C)C[C@@H]1C=C(C)[C@H](Cc2nnc(-c3ccc(C)cc3)o2)C[C@H]1C(C)C	none
CC(C)c1cc(C(=O)NCCc2nc(-c3cccnc3)no2)nc2ncnn12	none
Cn1cc(CN2Cc3c(cc(N4CCOCC4)nc3-c3ccc(CO)cc3)C2=O)cn1	none
CC(CN1CC2(CCN(C(=O)c3ccc(=O)n(C)n3)CC2)OC1=O)c1ccccc1 (stereo not drawn)	none
COc1ccc(NC(=O)c2nnn(CC(=O)Nc3cc(C)cc(C)c3)c2N)c(OC)c1	none
COc1cccc(NC(=O)CC2Nc3cc(C)c(C)cc3NC2=O)c1 (stereo not drawn)	Pf Dd2 inh 2.2µM
Cc1cc(C)n(-c2ccc(F)cc2CN2CCCC(CO)(Cc3ccccc3)C2)n1 (stereo not drawn)	Pf Dd2 inh 8.91µM
COCC(=O)Nc1ccc(-c2noc([C@@H]3CCCN3Cc3ccc(F)cc3)n2)cn1	none
COCCN1C(=O)CC[C@]2(C(=O)NCc3cccnc3)CCCC[C@@H]12	none
COc1ccc(-c2cc3c(ccn3C(C)C)c(C(=O)NCc3c(C)cc(C)[nH]c3=O)n2)cn1	Pf Dd2 inh 6.3µM
Cn1c(SCC(=O)Nc2nc3ccccc3s2)ncc(C(=O)Nc2ccccc2)c1=O	none
COc1cc(C(=O)NC(c2ccc(Cl)cc2)c2cc(Cl)c3cccnc3c2O)cc(OC)c1OC (stereo not drawn)	Pf Dd2 inh 2.8µM
CCC(C)C(=O)N1CCC2(CC1)CN(Cc1ccc(OC)cc1)C2=O (stereo not drawn)	none
